Measured values taken from PubChem BioAssay (NCATS).
Inconclusive results are not listed. Active and inactive are the calls of the source. Calls follow the shape of the dose curve; as a rule, active = well fitted cell-killing curve with a large enough effect; inconclusive = small, poorly fitted or top-dose-only effect, or effect the other way; inactive = flat fitted curve, though single readings scatter.

Tests used:
Assay in all cases: Primary qHTS to identify gynecologic anti-cancer compounds using libraries of approved drugs and bioactive compounds (AID 1345084); also: nearly all actives have a fitted effect of over 55% in size
C33A = conditions: Gynecologic cancer cell panel viability, ATPlite luminescence, 48 h; series mostly up to 57.5 µM
Method in brief: (§1)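 Luminescence from the ATPlite ATP-monitoring reagent indicates viable cell number; lower signal means cytotoxicity. Cells received compound 16 h after seeding and were exposed for 48 h across five concentrations.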

CAOV3 = conditions: Gynecologic cancer cell panel viability, ATPlite luminescence, 48 h; series mostly up to 57.5 µM
Method in brief: as §1

CASKI = conditions: Gynecologic cancer cell panel viability, ATPlite luminescence, 48 h; series mostly up to 57.5 µM
Method in brief: as §1

Es-2 = conditions: Gynecologic cancer cell panel viability, ATPlite luminescence, 48 h; series mostly up to 57.5 µM
Method in brief: as §1

HeLa = conditions: Gynecologic cancer cell panel viability, ATPlite luminescence, 48 h; series mostly up to 57.5 µM
Method in brief: as §1

Hek293T = conditions: Gynecologic cancer cell panel viability, ATPlite luminescence, 48 h, control line for the selectivity index; series mostly up to 57.5 µM
Method in brief: as §1

JEG-3 = conditions: Gynecologic cancer cell panel viability, ATPlite luminescence, 48 h; series mostly up to 57.5 µM
Method in brief: as §1

OV90 = conditions: Gynecologic cancer cell panel viability, ATPlite luminescence, 48 h; series mostly up to 57.5 µM
Method in brief: as §1

PA-1 = conditions: Gynecologic cancer cell panel viability, ATPlite luminescence, 48 h; series mostly up to 57.5 µM
Method in brief: as §1

Tov-21-G = conditions: Gynecologic cancer cell panel viability, ATPlite luminescence, 48 h; series mostly up to 57.5 µM
Method in brief: as §1

Tov112D = conditions: Gynecologic cancer cell panel viability, ATPlite luminescence, 48 h; series mostly up to 57.5 µM
Method in brief: as §1

SKOV3 = conditions: Gynecologic cancer cell panel viability, ATPlite luminescence, 48 h; series mostly up to 57.5 µM
Method in brief: as §1

Measured: Potency

CCC(=O)O[C@H]1C(C)(C)[C@H]([C@@H](O)C(=O)OC)[C@]2(C)C(=O)[C@@]1(O)[C@H]1O[C@]13C1CC(=O)O[C@@H](c4ccoc4)[C@]1(C)CCC32 (stereo partly drawn)
not listed: SKOV3
inactive: all other assays above

CCC(O)C(C)C1CCC(C(C)C(=O)O)O1 (stereo not drawn)
not listed: SKOV3
inactive: all other assays above

CC1(C)CC[C@]2(C(=O)O[C@@H]3O[C@H](CO)[C@@H](O)[C@H](O)[C@H]3O)CC[C@]3(C)C(=CCC4[C@@]5(C)C[C@@H](O)[C@H](O)C(C)(C)C5CC[C@]43C)C2[C@@H]1O (stereo partly drawn)
not listed: SKOV3
inactive: all other assays above

C/C(=C\C=C\C(C)C1CCC2(C)C3CCC4C(C)(C)C(=O)CCC45CC35CCC12C)C(=O)O (stereo not drawn)
not listed: PA-1
inactive: all other assays above

CC(C)c1cc2c(c(O)c1O)[C@@]13CCCC(C)(C)[C@@H]1[C@H](OC3=O)C2=O
not listed: PA-1
inactive: all other assays above

Cc1cc(C(=O)N2CCCCc3ccccc32)ccc1CNC(=O)N1CCC[C@H]1C(=O)N(C)C
not listed: SKOV3
inactive: all other assays above

CC1(C)CC[C@]2(C(=O)O)CC[C@]3(C)C(=CCC4[C@@]5(C)CC[C@H](O[C@@H]6O[C@H](C(=O)O)[C@@H](O[C@@H]7OC[C@@H](O)[C@H](O)[C@H]7O)[C@H](O)[C@H]6O)C(C)(C)C5CC[C@]43C)C2C1O (stereo partly drawn)
not listed: PA-1
inactive: all other assays above

CCNC(=O)C1OC(n2cnc3c(N)nc(NCCc4ccc(CCC(=O)O)cc4)nc32)C(O)C1O (stereo not drawn)
not listed: SKOV3
inactive: all other assays above

OCC1OC(Oc2cc(O)cc(/C=C/c3ccc(O)cc3)c2)C(O)C(O)C1O (stereo not drawn)
not listed: PA-1 | Tov-21-G
inactive: all other assays above

C=C1[C@@H]2CC[C@@H]3[C@@](CCC4C(C(=O)O)(C(=O)O)C[C@@H](O[C@@H]5O[C@H](CO)[C@@H](O)[C@H](O)[C@H]5OC(=O)CC(C)C)C[C@]43C)(C2)[C@H]1O (stereo partly drawn)
not listed: PA-1
inactive: all other assays above

C/C=C/C=C/C(O)=C1\C(O)=C(C)C(=O)[C@@]2(C)OC(=O)[C@@](C)(NC(=O)/C=C/C(=O)O)[C@@H]12
not listed: PA-1
inactive: all other assays above

OC[C@H]1O[C@@H](O[C@H]2[C@H](OCCc3ccccc3)O[C@H](CO)[C@@H](O)[C@@H]2O)[C@H](O)[C@@H](O)[C@@H]1O
not listed: PA-1
inactive: all other assays above

Cc1[nH]c2ccccc2c1C1=C(NCCc2ccc(F)cc2)C(=O)N(C)C1=O
not listed: PA-1
inactive: all other assays above

CC(C)(C)OC(=O)N1CCC(OCc2nc(-c3ccncc3)no2)CC1
not listed: Tov-21-G | SKOV3
inactive: all other assays above

O=C(NCc1ccc(F)cc1)C(=O)c1c[nH]c2ccccc12
not listed: PA-1
inactive: all other assays above
